# An excerpt weighted towards active compounds, which were near 5.2% of everything screened.
# Tau FP inhib: blocks human tau fibril formation measured by polarization. P10636. K18 P301L tau heparin fibrillization, Alexa594 FP, 6 h. Potency, µM (doses to about 57.7 µM), for inactives: top-dose activity, negative = inhibition, usual class: inhibitors. 280,000 tested, 0.39% active. AID 1468; further: potency means the concentration at half of the fitted maximal effect; nearly all actives have a fitted effect of over 55% in size
# Target sequence (P10636 561-689 P618L limits assumed): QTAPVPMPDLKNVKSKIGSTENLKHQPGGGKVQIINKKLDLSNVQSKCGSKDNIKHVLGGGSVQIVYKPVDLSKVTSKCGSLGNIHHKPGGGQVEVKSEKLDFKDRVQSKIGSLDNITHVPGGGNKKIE
#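 Human tau K18 […] P301L fragment, 15 uM unlabeled plus 0.24 uM Alexa 594-labeled tau (final), with compound and 20 uM heparin in 100 mM sodium acetate pH 7; 6 hr at 37 C, then Alexa 594 FP read.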
# Tau ThT inhib: tau fibrillization inhibition (ThT binding); P10636; recombinant tau K18 P301L, heparin-induced fibrillization, ThT fluorescence; Potency, µM (titrated, usually from 57.4 µM), for the others: top-dose activity, negative = inhibition, usual class: inhibitors; 270,000 tested, 2.1% active; AID 1460; further: potency means the concentration at half of the fitted maximal effect; nearly all actives have a fitted effect of over 55% in size
#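 Recombinant human tau K18 fragment […] carrying P301L, 15 uM unlabeled plus 0.24 uM Alexa 594-labeled, was fibrillized with 20 uM heparin in 100 mM sodium acetate pH 7 for 6 hr at 37 C; 30 uM ThT fluorescence read after 1 hr.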
# Tau fluor counter: counter-screen for tau fibril formation inhibitors; Potency, µM (top dose mostly 57.7 µM), inactives show at the highest dose activity change, negative = decrease; tau K18 P301L (four-repeat tau fragment) Alexa594 fluorescence, heparin fibrillization; 280,000 tested, 0.93% active; further: potency means the concentration at half of the fitted maximal effect; nearly all actives have a fitted effect of over 55% in size
#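 Human K18 P301L tau (15 uM unlabeled plus 0.24 uM Alexa 594-labeled, final) in 100 mM sodium acetate pH 7 was mixed with compound and 20 uM heparin and incubated 6 hr at 37 C.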
# Sfp PPTase inh: Sfp phosphopantetheinyl transferase inhibition | Q9F4F7 | Biochemical Sfp PPTase activity, qHTS | Potency, µM, for inactives: largest response in the series, negative = inhibition, most hits filed as inhibitors | 310,000 tested, 3.5% active | AID 1490;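 further: the enzyme is Sfp with the accession as filed and its product quenches rhodamine fluorescence; potency means the concentration at half of the fitted maximal effect; 0% = enzyme reaction without inhibitor and -100% = no enzyme wells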
#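 Buffer: 50 mM Hepes-Na pH 7.6, 10 mM MgCl2, 0.01% Nonidet P-40, 0.01% BSA. Enzyme 15 nM, pre-exposed to compound 15 min; substrates then added and fluorescence change tracked over 30 min.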
# Coupling enz: counter-screen for Giardia aldolase inhibitors: coupling enzyme system; 290,000 tested, 0.67% active; AID 2472; activity change, negative = inhibition, % at 58.2 µM, hits read low; coupling enzyme system counterscreen, AmpLite Red fluorescence; in the data active means activity change below about -30%
#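 Compounds tested against the coupling enzymes alone at 57.5 uM final; readout was AmpLite Red fluorescence (525/598 nm) after 20 min at RT.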
# * hit, by the source's call; ? = inconclusive; · = not tested or not shown; [ ] = remark or other dose. Unless noted, the call rests on the fitted dose curve; in most records, active means well fitted curve in the direction sought with a large enough effect; inconclusive means small, poorly fitted or top-dose-only effect, or another doubt; inactive means no such curve, though single readings can be large; an effect the other way counts as inactive or inconclusive. Unless noted, on the % scale 0 is the no-effect control and ±100 the full control effect.
SMILES,Tau FP inhib,Tau ThT inhib,Tau fluor counter,Sfp PPTase inh,Coupling enz
Cc1nn(C(C)(C)C)c(OC(=O)c2c(F)cccc2F)c1Sc1ccccc1,-11.0%,-22.4%,-26.0%,·,·
Cc1sc(C(C2C(=O)CC(C)(C)CC2=O)C2C(=O)CC(C)(C)CC2=O)cc1[N+](=O)[O-],-4.8%,?,-17.9%,6.31µM*,1.4
Cc1sc(NC(=O)/C=C/c2ccco2)c(C(=O)OC(C)C)c1C,?,-12.1%,-14.7%,31.6µM*,-0.2
COc1ccc(OCc2nnc(SCC(=O)N(C)Cc3ccccc3)n2N)cc1,-4.4%,-11.2%,-1.6%,25.1µM*,7.6
CCOc1ccc(N=C(C)C2=C(O)c3ccccc3C2=O)cc1,-6.3%,·,?,?,-0.8
CCc1nn(CC(=O)NC(C)c2ccccc2)c(=O)c2cc3sccc3n12 (stereo not drawn),-13.0%,3.8%,0.1%,·,·
Cc1sc2nc3c(C(=O)N4CCCC4)cc(C(=O)c4ccccc4O)cn3c(=O)c2c1C,3.2%,?,-8.6%,22.4µM*,1.2
CCOC(=O)c1ccc(C(=S)N2CCCC2)cc1,·,·,·,39.8µM*,0.0
CCOC(=O)c1ccc(NC(=O)c2cn(-c3ccccc3)nc2-c2ccc(OC)c(OC)c2)cc1,10µM*,?,?,·,·
Cc1ccc(OCCn2cc(/C=C3\C(=O)NN(c4ccccc4)C3=O)c3ccccc32)cc1,?,7.08µM*,?,?,-5.8
Oc1oc(-c2ccccc2)nc1C=Nc1ccccc1,5.9%,?,-28.4%,-12.3%,1.5
Cc1cc(O)c(C=Nc2ccc(Cl)cn2)c(=O)o1,2.2%,?,-3.6%,?,1.7
COc1ccc(-n2c(N)c(C(=O)NCc3ccco3)c3nc4ccccc4nc32)cc1,?,?,?,25.1µM*,-7.2
Cc1cccc(NC(=O)c2nc[nH]c2C(=O)N[C@@H](CC(C)C)C(=O)OC(C)(C)C)c1,12.6µM*,7.6%,?,27.0%,-5.8
Cc1ccc(C(=O)/C=C/C(=O)c2ccc(C)cc2)cc1,-6.6%,-10.3%,2.8%,3.16µM*,1.7
CCC(C)NC(=O)CSc1nc2ccc(N3CCOCC3)cc2c(=O)n1CCc1ccccc1 (stereo not drawn),6.7%,-11.6%,-22.9%,-14.6%,-22.1
CCOC(=O)c1cccc(Nc2ccc3cc(S(=O)(=O)N4CCCCC4)ccc3n2)c1,?,?,11.2µM*[quencher],·,·
C=CCn1c(N)c(C(=O)NCCC2=CCCCC2)sc1=S,3.0%,?,?,25.1µM*,0.5
Cc1cc(C)cc(N=c2c([N+](=O)[O-])nn(-c3ccc4c(c3)OCCO4)n2O)c1,?,?,?,14.2%,-6.2
Cc1cc(C)cc(N=Cc2[nH]c3ccc(Br)c(Cl)c3c2O)c1,7.1%,?,?,-9.6%,-19.4
Cn1c(C(=O)NCCN2CCc3ccccc3C2)cc2c(=O)n(C)c3ccccc3c21,-2.6%,?,-5.7%,-2.7%,-30.5*
CCOC(=O)c1cc(C#N)c(SCC(=O)c2cc(C#N)c(SC)nc2C)[nH]c1=O,1.2%,?,-17.4%,31.6µM*,8.0
Cc1c(C(=O)N2CCCCCC2)c(S(=O)(=O)N(Cc2ccccc2)C(C)(C)C)c(C)n1C,-6.2%,2.8%,10.2%,·,·
CC(C)CC(=O)Nc1cccc(-c2nc3ccccc3[nH]2)c1,-19.1%,-5.0%,-17.3%,15.1%,-1.9
Oc1ccc2ccccc2c1C=NC1CCCCC1,?,25.1µM*,?,-27.9%,-23.9
SMILES,Tau FP inhib,Tau ThT inhib,Tau fluor counter,Sfp PPTase inh,Coupling enz
CC(C)C1Nc2ccc(S(N)(=O)=O)cc2C2C=CCC21 (stereo not drawn),?,20µM*,?,35.5µM*,-4.2
CCOC(=O)/C(=N\Nc1ccc(Cl)cc1)c1csc(Nc2ccccc2)n1,?,?,4.47µM*[quencher],-0.7%,5.9
COc1ccc(OC)c(S(=O)(=O)N(C(C)=O)c2ccc3oc(=O)sc3c2)c1,-12.3%,?,-17.6%,44.7µM*,0.7
CCc1nnc(NC(=O)CSc2nc(-c3ccc(OC)cc3)ns2)s1,-8.4%,-1.5%,-1.2%,5.1%,1.9
COc1ccccc1-c1ccc(=O)n(CC(=O)NC2CCc3ccccc32)n1 (stereo not drawn),-4.9%[2.34 µM],-17.4%,-1.8%,35.5µM*,-0.2
COc1ccc(-c2[nH]c(-c3ccc(OC)c(OC)c3)nc2SCC(=O)Nc2ccccc2)cc1,11.5%,-6.7%,6.31µM*[quencher],·,·
S=C(NCc1ccco1)Nc1ccccc1Cl,1.7%,-7.7%,-13.7%,?,1.2
CCCc1cc(=O)n2c(C(=O)Nc3ccc(OCC)cc3)c(C(=O)Nc3ccc(C)cc3)sc2n1,-9.9%,-2.2%,-12.8%,·,·
O=[N+]([O-])c1ccc(N/N=C/c2ccc(OCc3cccc4ccccc34)cc2)nc1,-3.2%,?,?,-8.2%,2.3
CCOc1ccc2c(c1)[nH]c(=S)n2C,-8.7%,-19.2%,-11.6%,17.8µM*,0.2
COc1ccc(NC(=O)CCc2c(C)nc3c(c2C)c(=O)n(C)c(=O)n3C)c(OC)c1,-4.3%,-16.9%,-12.7%,·,·
O=C(/C=C/Nc1cccc([N+](=O)[O-])c1)c1cccs1,3.2%,4.47µM*,?,-16.5%,-6.8
O=C(CSc1ccc(-c2ccco2)nn1)N1CCCC1,-5.1%,?,-14.5%,50.1µM*,1.4
CCOC(=O)c1c(-c2ccc(C)cc2)csc1NC(=O)c1cc(=O)c2cc(C)ccc2o1,?,25.1µM*,-24.1%,·,·
CCOC(=O)/C(C#N)=C1/C(=O)N(Cc2ccccc2)c2ccccc21,-2.3%,?,-12.0%,44.7µM*,-37.8*
COc1ccc(-c2ccc(C(C)=O)cc2)cc1C1C2C=CCC(C)C2C(=O)N1Cc1ccccc1 (stereo not drawn),·,·,·,-6.4%,-7.1
Cc1nn(C(C)(C)C)c(NC(=O)c2ccccc2)c1C#N,·,·,·,7.8%,-1.1
Cc1cc(C(=O)Nc2sc(C)c(C)c2C#N)no1,1.2%,?,-7.2%,-4.8%,4.0
COC(=O)c1ccc(Sc2ccc(C)cc2)c(N)c1,4.8%,-11.2%,?,50.1µM*,1.1
CC(=O)Nc1cccc(-c2nc3ccccc3[nH]2)c1,-0.9%,-2.1%,4.0%,-3.3%,-13.3
O=[N+]([O-])c1cc(Cl)cc(/C=N/Nc2nc3ccccc3s2)c1O,-2.7%,11.2µM*,25.1µM*[quencher],0.2%,0.3
COc1ccc(NC(=O)CSc2nnc(-c3ccccc3Cl)n2Cc2ccco2)c(OC)c1,17.5%,-6.8%,-7.0%,7.08µM*,0.3
O=C1c2ccccc2C(=O)c2c(Nc3ccc(CCO)cc3)ccc(O)c21,?,2.82µM*,1.78µM*[quencher],?,-6.4
Cc1cccc(NC(=O)C2CCN(c3nnc(-n4c(C)ccc4C)s3)CC2)c1C,-14.3%,?,-20.5%,·,·

# Bioassay records as filed in PubChem.
